CHX counter: counter-screen hit for Shiga toxin inhibitors, cycloheximide; actives 12% (n = 300,000); AID 2314; max response, %; cell reporter, cycloheximide protein synthesis inhibition counterscreen; in the data active = max response mostly above about 13%, no sharp cut-off; inactive = mostly below about 14%; also: read at 38.3 µM for the half of the compounds with a filed dose; 0% is about no effect
NS1 inh: influenza NS1 inhibition | AID 2326 | Potency, µM (highest dose often 46.1 µM), for the others: at the top dose activity, positive = more growth | actives 0.4% (n = 270,000); calls by dose curve; also: potency is read from the fitted curve at half-maximal effect; actives are rising curves; nearly all actives have a fitted effect of over 50% in size
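Recovery from NS1-induced slow growth read by OD600 in budding yeast switched to galactose assay medium (pH 6.0, -URA) at 1:100 dilution. Compound 23 nl per well; the matching strain lacking NS1 serves as control.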
Shiga inhibitor: blocks Shiga toxin action in Vero cells; inhibition, % at 38.7 µM; Vero cells, Shiga toxin protein synthesis inhibition reporter; actives 9.2% (n = 290,000); in the data active = inhibition mostly above about 28%, no sharp cut-off; inactive = mostly below about 43%; also: 0% is about no effect
AmpC detergent: blocks E. coli AmpC beta-lactamase in detergent assay; actives 0.041% (n = 370,000); P00811; AID 485294; Potency, µM (titrated, usually from 114 µM), for the others: top-dose activity change, negative = inhibition, hits mostly inhibitors; AmpC hydrolysis of nitrocefin, absorbance 480 nm, 0.01% Triton;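 also: potency is read from the fitted curve at half-maximal effect; 0% = no-compound wells and -100% = no-enzyme wells; nearly all actives have a fitted effect of over 25% in size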
Target sequence (P00811 whole entry, looked up): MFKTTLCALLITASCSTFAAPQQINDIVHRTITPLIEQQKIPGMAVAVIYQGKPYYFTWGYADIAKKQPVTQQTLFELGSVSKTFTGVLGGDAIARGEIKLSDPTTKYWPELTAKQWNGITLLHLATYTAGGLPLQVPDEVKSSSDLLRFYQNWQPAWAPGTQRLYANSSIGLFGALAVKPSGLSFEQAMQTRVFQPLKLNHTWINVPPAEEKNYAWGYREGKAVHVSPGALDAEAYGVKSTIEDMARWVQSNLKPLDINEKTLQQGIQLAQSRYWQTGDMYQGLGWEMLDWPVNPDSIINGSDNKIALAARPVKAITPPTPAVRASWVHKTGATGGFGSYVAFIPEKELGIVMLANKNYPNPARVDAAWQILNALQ
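20 mM phosphate pH 7.0 + 0.01% (detergent screen) or 0.0001% Triton X-100; 5.3 nM AmpC reagent; cpd preinc 15 min RT; nitrocefin (800 uM stock) to start; A480 q20 s × 4 min; Activity was normalised to no-enzyme and no-compound control wells.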
AmpC no deterg: AmpC beta-lactamase inhibition without detergent | AmpC nitrocefin hydrolysis, absorbance 480 nm, 0.0001% Triton | actives 0.52% (n = 330,000) | Potency, µM (series often up to 57.1 µM), inactives show top-dose activity change, negative = inhibition, hits mostly inhibitors | AID 485341 | P00811;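 also: potency is read from the fitted curve at half-maximal effect; plate controls were no compound for no effect and no enzyme for full effect; nearly all actives have a fitted effect of over 20% in size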
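AmpC (5.3 nM in the dispensed reagent) in 20 mM phosphate pH 7.0 with 0.01% (detergent screen) or 0.0001% Triton X-100 was preincubated with compounds for 15 min at room temperature. Nitrocefin was then added from an 800 uM solution, and hydrolysis was followed at 480 nm.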
Active calls of the source: *; ? = inconclusive; / = no result given. Only a selection was taken, and hits are over-represented in it overall. Unless noted, calls follow the shape of the dose curve; as a rule, active = well fitted curve in the direction sought with a large enough effect; inconclusive = small, poorly fitted or top-dose-only effect, or another doubt; inactive = no such curve, though single readings can be large; an effect the other way counts as inactive or inconclusive.

SMILES	CHX counter	NS1 inh	Shiga inhibitor	AmpC detergent	AmpC no deterg
CN(C)c1cccc(C(=O)Nc2ccc(N3CCOCC3)cc2)c1	23*	-1%	77	-5%	-17%
CCn1c(Cn2nnc(-c3ccccc3)n2)nnc1SCC(=O)Nc1ccc(C(C)=O)cc1	44*	-16%	57*	0%	31%
CC(C)(C)C1CCc2c(sc(NC(=O)Cn3nnc(-c4cccc(C(F)(F)F)c4)n3)c2C#N)C1 (stereo not drawn)	/	/	/	-11%	/
Cc1c(C(=O)N(C)C(C)c2ccccn2)oc2c(F)cccc12 (stereo not drawn)	51*	-18%	75*	-4%	110%
CCC(=NCc1ccc(Cl)c(Cl)c1)c1nc(-c2ccco2)oc1O	23	-23%	48*	-5%	1%
CC(=O)Nc1ccc(NC(=O)CCS(=O)(=O)c2ccc3c(c2)CC(=O)N3C)cc1	/	/	/	-2%	/
Cc1ccc(OCc2cc(C(=O)N3CCN(C)C[C@@H]3c3ccccc3)no2)cc1C	75*	-28%	123*	0%	160%
COc1ccc(C(=O)CN2C(=O)COc3ccccc32)cc1	10	8%	34	2%	-4%
O=C(NC1CCCCC1)c1ccc(N2CCCC2=O)cc1	16	1%	43	?	-10%
Cc1csc(NC(=O)CCCSc2nc3ccccc3s2)n1	14	-50%	10	-16%	-9%
COc1cc2ccccc2cc1C(=O)N1CCN(c2nc3ccc(F)cc3s2)CC1	/	/	/	-2%	/
O=C(Nc1nccs1)C1CC2CCC1C2 (stereo not drawn)	5	9%	33	?	-13%
O=C(Nc1cccc(C(F)(F)F)c1)NC1CCCCC1	16	-5%	15	-5%	-37%
O=[N+]([O-])c1cc2c(cc1/C=N/n1c(-c3ccccn3)n[nH]c1=S)OCO2	-2	22%	-11	-1%	-13%
COc1cccc(-c2noc(-c3cc4ccccc4oc3=O)n2)c1OC	/	/	/	10%	/
CN(C)c1ccc(C(=O)C(=O)c2ccccc2)cc1	49*	-5%	67*	-10%	32%
Nc1ccc2nc(Cc3ccccc3)[nH]c2c1	21	17%	25	-10%	-24%
CC(=O)c1ccc(OCc2cc(C(=O)NCCc3ccc(Cl)cc3)no2)cc1	19*	-9%	48*	?	-18%
COc1ccc(C)cc1S(=O)(=O)N1CCN(C(=O)c2ncoc2-c2ccccc2F)CC1	0	-49%	2	-13%	86%
CCCOC(=O)/C(=C\C=C\c1ccccc1)NC(=O)c1ccccc1	16*	-8%	15	7%	-3%
CCn1c(SCc2nc3ccccc3s2)nnc1-c1cccs1	59*	-12%	59*	?	-30%
Cc1ccc(F)c(NC(=S)Nc2cccc3ccccc23)c1	36*	25%	58*	9%	-28%
COCc1cc(=O)[nH]c(-c2ccccc2)n1	10	/	1	-7%	-16%
CC1CN(C(=O)c2cc([N+](=O)[O-])cc([N+](=O)[O-])c2)CC(C)O1 (stereo not drawn)	42*	6%	104*	5%	0%
C[C@@H]1C[C@H](C)CN(S(=O)(=O)c2cc(Cl)c(Oc3ccc([N+](=O)[O-])cc3Cl)c(Cl)c2)C1	/	-5%	/	/	/
SMILES	CHX counter	NS1 inh	Shiga inhibitor	AmpC detergent	AmpC no deterg
CCOc1ccc(-c2nc(-c3cccnc3)no2)cc1	31*	-6%	23*	?	-12%
COC(=O)C(NC(C)=O)(Nc1nc2c(C)cc(C)cc2s1)C(F)(F)F (stereo not drawn)	-1	8%	-9	0%	16%
CC(=O)NC1Sc2ccccc2N=C1c1ccccc1 (stereo not drawn)	43*	-73%	111*	2%	-23%
CS(=O)(=O)N1CCC(Oc2ccccc2C(=O)NC2CCOC2)CC1 (stereo not drawn)	2	2%	9	2%	-6%
Nc1nonc1C(=O)N/N=C\c1cc2c(cc1Cl)OCO2	44*	6%	42*	?	-7%
COc1cc(Cl)c(S(=O)(=O)NCCc2c(C)[nH]c3c(C)cccc23)cc1Cl	/	/	/	1%	/
O=C1C2C3C=CC(CC3)C2C(=O)N1/N=C/c1c[nH]c2ccccc12 (stereo not drawn)	52*	/	125*	7%	-23%
Cc1cc(/C=N/Nc2nc(N)ncc2[N+](=O)[O-])c(C)n1-c1cccc(C(F)(F)F)c1	26*	1%	62*	-6%	38%
c1ccc2sc(NC3=NCN(CC4CCCO4)CN3)nc2c1 (stereo not drawn)	36*	/	32	1%	4%
CC(C)C[C@H](NC(=O)[C@@H]1Cc2ccccc2CN1)C(=O)Nc1ccc(C(C)C)cc1	23*	7%	22	-2%	1%
Cc1[nH]n(-c2ccccc2)c(=O)c1N=Nc1cccc(C(=O)O)c1	42*	-7%	/	-12%	-52%
